# Only some compounds are listed: those with a hit (about 21% of all), similar ones and a draw of the others.
# Pf growth 48h – Primary qHTS for delayed death inhibitors of the malarial parasite plastid, 48 hour incubation. Potency, µM (top dose mostly 28.7 µM), for inactives: at the highest dose activity change, negative = inhibition, actives largely listed as inhibitors. P. falciparum luciferase growth in erythrocytes, 48 h. 310,000 tested, 5.9% active; also: potency is read from the fitted curve at half-maximal effect; % is scaled to controls: 0 for no effect and ±100 for the full control effect
#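 Here the parasites carry a stable luciferase gene and grow inside erythrocytes in Albumax-based RPMI medium with compound for one erythrocytic cycle. Activity is scored as loss of luminescent signal.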
# CHX counter – Cycloheximide Counterscreen for Small Molecule Inhibitors of Shiga Toxin. max response, %. 300,000 tested, 12% active. cell reporter, cycloheximide protein synthesis inhibition counterscreen; in the data active = max response mostly above about 13%, no sharp cut-off; inactive = mostly below about 14%; also: read at 38.3 µM for the half of the compounds with a filed dose; 0% is about no effect
# NS1 function inh – qHTS Assay for Inhibitors of Influenza NS1 Protein Function; Potency, µM (titrated, usually from 46.1 µM), without a hit: top-dose activity, positive = more growth; 270,000 tested, 0.4% active; AID 2326, 2010; calls by dose curve; also: potency is read from the fitted curve at half-maximal effect; actives are rising curves; nearly all actives have a fitted effect of over 50% in size
#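 Compounds were scored for reversing the slow growth caused by influenza A NS1 in S. cerevisiae, measured by optical density at 600 nm. Assay medium contained 2% galactose at pH 6.0; NS1-free yeast of the same strain were the positive control.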
# Pf growth 96h – Primary qHTS for delayed death inhibitors of the malarial parasite plastid, 96 hour incubation. P. falciparum luciferase reporter growth, 96 h. Potency, µM (doses to about 28.7 µM), for the others: at the highest dose activity change, negative = inhibition, usual class: inhibitors. 320,000 tested, 6.9% active; also: potency is read from the fitted curve at half-maximal effect; % is scaled to controls: 0 for no effect and ±100 for the full control effect
#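 Compounds incubated with erythrocytes infected by luciferase-expressing P. falciparum (2% hematocrit, 0.05% parasitemia final) for 96 hours, 37 C in 5% CO2. Growth inhibition scored as decreased luciferase luminescence.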
# Shiga toxin inh – A qHTS for Small Molecule Inhibitors of Shiga Toxin; Vero cells, Shiga toxin protein synthesis inhibition reporter; inhibition, % at 38.7 µM; 290,000 tested, 9.2% active; AID 2315, 2010; in the data active = inhibition mostly above about 28%, no sharp cut-off; inactive = mostly below about 43%; also: 0% is about no effect
# FBPA Giardia inh – qHTS Assay for Inhibitors of Fructose-1,6-bisphosphate Aldolase from Giardia Lamblia | A8B2U2 | purified Giardia FBPA | 290,000 tested, 0.71% active | Potency, µM (top dose mostly 59.6 µM), inactives show at the top dose activity, negative = inhibition, actives largely listed as inhibitors; also: potency is read from the fitted curve at half-maximal effect; % is scaled to controls: 0 for no effect and ±100 for the full control effect; nearly all actives have a fitted effect of over 55% in size
# Target sequence (A8B2U2 whole entry, looked up): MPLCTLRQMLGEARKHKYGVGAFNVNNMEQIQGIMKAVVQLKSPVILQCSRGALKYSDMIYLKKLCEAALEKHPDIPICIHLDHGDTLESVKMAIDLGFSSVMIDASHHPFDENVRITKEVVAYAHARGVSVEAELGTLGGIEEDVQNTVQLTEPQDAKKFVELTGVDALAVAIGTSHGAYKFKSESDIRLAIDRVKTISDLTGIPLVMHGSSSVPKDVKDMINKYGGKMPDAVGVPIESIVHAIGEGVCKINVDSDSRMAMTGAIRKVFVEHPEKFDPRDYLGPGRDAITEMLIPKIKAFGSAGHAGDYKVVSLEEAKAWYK
#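 40 nM FBPA preincubated 10 min at RT with compound (up to 57.5 uM final), then substrate plus GAPDH/TPI/NAD/arsenate coupling and diaphorase/resazurin added. Fluorescence read after 20 min at RT, 525/598 nm.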
# The depositor's hits bear a star; i = inactive; ? = inconclusive; nt = no result shown; + = active, no number; [ ] = another dose, or the depositor's remark. Unless noted, calls follow the shape of the dose curve; as a rule, active = well fitted curve in the direction sought with a large enough effect; inconclusive = small, poorly fitted or top-dose-only effect, or another doubt; inactive = no such curve, though single readings can be large; an effect the other way counts as inactive or inconclusive.
SMILES,Pf growth 48h,CHX counter,NS1 function inh,Pf growth 96h,Shiga toxin inh,FBPA Giardia inh
CCOc1ccc(CCNC(=O)COC(=O)c2cc(S(=O)(=O)N3CCOCC3)ccc2F)cc1OCC,?,-1,12%,13µM*,-9,nt
Cc1ccccc1NC(=O)CCNS(=O)(=O)c1cccc2nsnc12,-22%,-2,25%,15%,-11,7%
CC(=O)N(C)c1ccc(OCC(O)Cn2c(C)nc3ccccc32)cc1 (centres undefined),?,-5,nt,?,-9,0%
COc1cccc(C(=O)OC(C)CN2CCCC2)c1 (centres undefined),-4%,-3,-6%,4.1µM*,-13,-6%
CCN1CCN(Cc2ccc(NC(=O)c3ccc(C)c(NC(=O)c4nccn4C)c3)cc2C(F)(F)F)CC1,?,6,-2%,-25%,-4,-1%
O=C(NCCc1ccccc1)c1nc2nc(-c3cccs3)cc(C(F)(F)F)n2n1,-25%,41*,-2%,?,+,-2%
CCn1cc2nc(SCC(=O)Nc3ccc(F)cc3F)n(Cc3ccccc3)c(=O)c2n1,?,9,6%,13µM*,-6,-12%
CCn1c(=O)[nH]c(=O)c2c(N)c(C(=O)c3cc(F)ccc3F)sc21,?,-4,10%,?,-4,1%
CCNc1nc(C#N)nc2c1ncn2-c1cc(F)cc(F)c1,1.7µM*,nt,nt,?,nt,nt
COCCNc1oc(/C=C/c2ccccc2OC)nc1S(=O)(=O)c1ccccc1,9.3µM*,26,29%,7.4µM*,17,-3%
CCN1CCC(=NNC(=O)c2ccco2)CC1,nt,56*,3%,58%,53*,-17%
O=C(O)c1cc(OCc2ccccc2)cc(OCc2ccccc2)c1,8%[0.00184 µM],-4,-4%,14%,-14,9%
O=C(Nc1ccc(Cl)cc1)ON=C1CCCC1,12µM*,40*,-43%,?,56*,2%
CCN1CCN(C(=O)Cc2coc3ccc4ccccc4c23)CC1,-6%,1,6%,nt,-8,-6%
COc1ccccc1-c1c(C)oc2c(CN3CCCC(C)C3)c(O)ccc2c1=O (centres undefined),13µM*,2,-2%,10µM*,-6,10%
CC1CCN(C(c2cccs2)c2nnnn2Cc2ccccc2)CC1 (centres undefined),nt,1,-49%,2.6µM*,-11,-9%
CCCOc1ccc(CSC2=NCCN2)cc1[N+](=O)[O-],15µM*,-3,1%,?,-3,-5%
O=C(NCc1ccccc1)C(=O)NCC1COc2ccccc2O1 (centres undefined),1%,-2,0%,14%,3,1%
CCCC(=O)Nc1ccc2c(c1)Cc1ccccc1-2,61%,28*,-30%,?,119*,2%
COc1ccc(CCNC(=O)/C=C/c2ccc3ccccc3n2)cc1OC,?,14*,-14%,8.3µM*,45,13%
COc1ccc(N/C(=N/c2nc(C)cc(C)n2)NC(=O)Nc2ccc(Cl)c(Cl)c2)c(OC)c1,12µM*,-1,-1%,10µM*,-8,3%
CCOc1ccc(N2CC(C(=O)Nc3cccc(C(=O)NC4CC4)c3)CC2=O)cc1 (centres undefined),?,nt,nt,-27%,nt,nt
COc1ccccc1NC(=O)c1c([N+](=O)[O-])c(C(C)(C)C)nn1C,?,2,-7%,?,-13,-8%
CSc1cccc(CN2CCC(Oc3ccc(C(=O)N4CCCCC4)cc3)CC2)c1,?,-4,-2%,4%,-7,nt
COCCNC(=O)N1[C@H]2CC[C@@H]1C(C(=O)OC)=C(c1cccc(C#N)c1)C2,39%,nt,nt,37%,nt,nt
SMILES,Pf growth 48h,CHX counter,NS1 function inh,Pf growth 96h,Shiga toxin inh,FBPA Giardia inh
CSc1nsc(SCC(=O)Nc2ccc(C(N)=O)cc2)n1,13%,13,3%,-2%,9,8%
CCN(Cc1ccccc1OC)CC1CCCN(CCc2cccc(OC)c2)C1 (centres undefined),?,2,-9%,4%,0,2%
O=C(O)c1ccccn1,-11%,nt,nt,69%,nt,nt
Cc1ccc(NC(=O)c2ccc3nccnc3c2)c(C)c1,69%,23*,0%,-24%,31*,-9%
Fc1cccc(Cc2noc(CN3CCCCC3CCc3ccccn3)n2)c1 (centres undefined),?,-3,-8%,13%,-4,2%
Cc1ccc(NC(=O)Cn2c(=O)c3cccn3c3ccccc32)c(C)c1,?,-2,-2%,?,-3,nt
Cc1ccccc1OCC(=O)OCC(=O)c1c[nH]c2ccccc12,-9%,nt,nt,?,nt,nt
COc1ccc(-c2ccc(NC(=O)c3ccco3)cc2)nn1,?,nt,nt,-47%,nt,nt
CCOc1ccc(CNC(=S)N/N=C\c2ccc([N+](=O)[O-])cc2)cc1,13µM*,12*,4%,?,9,-23%
CC(C)CCNC(=O)c1ccc(Cl)c(N)c1,36%,37*,0%,55%,57*,-1%
Cc1cc(O)c2c(CN3CCN(Cc4ccccc4)CC3)cc(=O)oc2c1,?,1,-4%,8.3µM*,-2,-7%
COc1ccc(S(=O)(=O)N[C@@H](CSCc2ccccc2)C(=O)O)cc1,-3%,-3,7%,-9%,21,nt
O=C1c2ccccc2NC(c2ccco2)N1/N=C/c1ccco1 (centres undefined),60%,32*,5%,-20%,71,-8%
Nc1nonc1-n1nnc(C(=O)N/N=C/c2ccc(OCc3ccccc3)cc2)c1CN1CCCCC1,9%,12,-39%,18%,-3,-14%
Cc1cccc(N=Nc2c(N)n[nH]c2N)c1,19%,17*,18%,?,36,5%
Cc1ccc(S(=O)(=O)OCC2CN3C(CCC(C)C3c3ccc(Br)cc3)C(=O)O2)cc1 (centres undefined),nt,nt,nt,nt,nt,-3%[12.9 µM]
CC(=O)c1cc(-c2ccccc2)n(CC(=O)Nc2cccc(C)c2)c1C,?,-4,12%,-23%,22,1%
NC(=O)c1ccccc1OCC(=O)Nc1ccc(Cl)c(Cl)c1,29%,39*,-5%,i,71*,4%

# Source: PubChem BioAssay
